For seven molecules, Potency, outcome and max response results are on record in PubChem BioAssay (NCATS).

Results filed as inconclusive are left out. Active and inactive are the calls of the source. Unless noted, calls follow the shape of the dose curve; as a rule, active = well fitted curve in the direction sought with a large enough effect; inconclusive = small, poorly fitted or top-dose-only effect, or another doubt; inactive = no such curve, though single readings can be large; an effect the other way counts as inactive or inconclusive.

The target in assay [1] is Mitogen-activated protein kinase 10 (Mus musculus) (UniProt Q61831). As to the kind of experiment: JNK3 AlphaScreen Assay (AID 530; active = well fitted curve in either direction with a large enough effect, not every such curve was filed as active;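 also: kinase came from lysate of stimulated human HepG2 cells; signal reports phosphorylation of biotinylated GST-cJun 1-79 at Ser73 with 10 µM ATP; % is scaled to controls: 0 for no effect and ±100 for the full control effect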). In a few lines:
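Biotinylated GST-cJun(1-79) served as substrate for JNK3 in HepG2 lysates stimulated with IL-1beta and TNF-alpha. ATP was 10 uM final, pH 7.6. Ser73 phosphorylation was quantified by AlphaScreen (680 nm excitation).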
In general terms: Alpha assays give light when donor and acceptor beads are brought close together.

Assay [2] in a line: Cell Viability - N2a (AID 540).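 Also: cells exposed to compound for 40 h at 37 °C; plate controls were DMSO alone for no effect and tamoxifen control for full effect; nearly all actives have a fitted effect of over 45% in size.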 The note with it: N2a mouse neuroblastoma cell viability; activity change, negative = cytotoxicity: at 92.2 µM (top of the series). In a few lines:
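N2a mouse neuroblastoma, 1500 cells/well, 5 hr settle; compound 40 hr, 37 °C; CellTiter-Glo 20 min RT; luminescence; Hill-fit AC50.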

Assay [3] in a line: Cell Viability - HUV-EC-C (AID 542).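 Also: cells exposed to compound for 40 hours; % is scaled to controls: 0 for no effect and ±100 for the full control effect; nearly all actives have a fitted effect of over 35% in size.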 In a few lines: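 Luminescent ATP read-out (CellTiter-Glo, 20 min room temperature) after 40 hr compound treatment of HUV-EC-C cells at 37 °C. Concentration-response data fitted with the standard Hill equation to give AC50; tamoxifen and doxorubicin served as positive controls.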
The nature of assay [4]: Cell Viability - Mesenchymal (AID 546).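 Also: cells exposed to compound for 40 hours before reading; 0% = DMSO only and -100% = 100 µM tamoxifen.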 In a few lines: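 In this qHTS cytotoxicity format, glomerulus-derived human mesenchymal kidney cells received compound for 40 hr, then luciferase-based ATP quantitation. Concentration-response data were fitted with the Hill equation.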
Assay [5] in a line: Cellular Toxicity (caspase-3) Mesangial (AID 660).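 Also: combined caspase 3 and 7 activity read by Caspase-Glo luminescence; cells exposed to compound for 16 h before the caspase read.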 Summed up: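 Luminescent Caspase-Glo 3/7 readout (aminoluciferin substrate cleavage, 20 min RT) after 16 h compound exposure at 37 °C of normal human mesangial cells. Signal increase normalized between DMSO basal and 100 uM tamoxifen; Hill-equation AC50.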
A short description of assay [6]: Cellular Toxicity (caspase-3) Renal Proximal Tubule (AID 667).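 Also: cells exposed to compound for 16 hours at 37 °C before detection; 0% = DMSO basal and 100% = 10 µM staurosporine.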 Summed up:
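Caspase 3/7 activation measured by luminescent aminoluciferin release in primary rat proximal tubule cells after 16 hr compound exposure at 37 °C. AC50 from Hill-fitted concentration-response, scaled between DMSO and 10 uM staurosporine.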

The target in assay [7] is Cytochrome P450 3A4 (Homo sapiens) (UniProt P08684). Briefly: qHTS Assay for Inhibitors and Substrates of Cytochrome P450 3A4 (AID 884). Also: nearly all actives have a fitted effect of over 50% in size. Also: potency is read from the fitted curve at half-maximal effect. In a few lines:
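Luminescent readout of luciferin produced by CYP3A4 (20 nM) dealkylation of Luciferin-PPXE, 25 uM (its KM). NADPH-driven reaction ran 60 min at RT after 10 min compound preincubation; data scaled to 57 uM ketoconazole as 100% inhibition.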
For orientation: Quantitative high-throughput screening tests each substance at several concentrations.

The nature of assay [8]: MultiTox-Fluor Cytotoxicity Assay - LYMP1-001 - Live Cells (AID 947).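 Also: 0% = DMSO only and full inhibition = tetraoctylammonium bromide control.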
Assay [9] can be described thus: Cell Viability - LYMP2-005 (AID 967).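 Also: plate controls were DMSO only for no effect and 92 µM tetraoctylammonium bromide control for full effect.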 In a few lines: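 LYMP2-005 human lymphoblastoid cells (2500/well) were treated with compounds for 24 h at 37 C. Intracellular ATP was then measured by CellTiter-Glo luminescence after 30 min at room temperature. AC50 values came from Hill-equation fits of qHTS concentration-response data.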
The nature of assay [10]: Cell Viability - LYMP2-010 (AID 981).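 Also: cells exposed to compound for 24 hours at 37 °C; % is scaled to controls: 0 for no effect and ±100 for the full control effect; nearly all actives have a fitted effect of over 55% in size.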 Summed up:
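qHTS cytotoxicity, 1536-well: 2500 cells/well, 5 hr settle, 24 hr compound at 37 C, CellTiter-Glo 30 min RT, luminescence read. Decrease in ATP = toxicity; AC50 via standard Hill equation. Positive control tetraoctylammonium bromide.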

Assay [11] can be described thus: Cell Viability - LYMP2-016 (AID 984).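 Also: cells exposed to compound for 24 hours at 37 °C; % is scaled to controls: 0 for no effect and ±100 for the full control effect; nearly all actives have a fitted effect of over 55% in size.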 In a few lines:
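Cytotoxicity was scored by luminescent ATP content (CellTiter-Glo) after 24 h compound exposure at 37 C of a human lymphoblastoid line at 2500 cells/well. Concentration-response data were fitted to the Hill equation for AC50.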

For assay [12], the target named is Vitamin D3 receptor (Homo sapiens) (UniProt P11473). Briefly: qHTS assay for small molecule antagonists of vitamin D receptor signaling (AID 588541; calls by dose curve;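 also: receptor activated by calcitriol during compound treatment; % is scaled to controls: 0 for no effect and ±100 for the full control effect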). In a few lines:
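VDR-UAS-bla HEK293T cells (2000/well, 2% charcoal-stripped FBS) were treated with titrated compounds plus 1-alpha,25-dihydroxyvitamin D3 (50 nM or 3 nM final) for 16 h at 37 C. CCF4 beta-lactamase fluorescence was read; Hill fits gave IC50.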

Assay [13] can be described thus: qHTS assay for small molecule antagonists of retinoid X receptor alpha signaling (AID 588546).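 Also: cells stimulated with 9-cis-retinoic acid as agonist; % is scaled to controls: 0 for no effect and ±100 for the full control effect.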 The note with it: HEK293T RXRa-UAS-bla, beta-lactamase ratio, antagonist mode; measured here: W530 green channel, cytotoxicity proxy. In a few lines: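 Beta-lactamase reporter inhibition, read as CCF4 fluorescence ratio (ex 405, em 460/530 nm) after 2 h at RT. HEK293T UAS-bla cells, 2500/well, were stimulated with 9-cis-RA at 500 or 100 nM final alongside test compound for 18 h at 37 C.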

The target in assay [14] is Voltage-gated inwardly rectifying potassium channel KCNH2 (Homo sapiens) (UniProt Q12809). As to the kind of experiment: qHTS Assay for Small Molecule Inhibitors of the Human hERG Channel Activity (AID 588834).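 Also: top concentration of the series differs between compounds; % is scaled to controls: 0 for no effect and ±100 for the full control effect; lower thallium flux fluorescence means stronger hERG block; nearly all actives have a fitted effect of over 50% in size.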 In a few lines: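 hERG block measured as reduced thallium-dye (FluxOR) fluorescence after stimulation buffer addition, read over 2 min. Cells were hERG-BacMam-transduced U2OS exposed to compound ~10 min […]; concentration-response fitted with Hill equation for AC50.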

In assay [15] the target is Nuclear receptor subfamily 1 group I member 2 (Rattus norvegicus) (UniProt Q9R1A7). Briefly: qHTS assay for small molecule activators of the rat pregnane X receptor (rPXR) signaling pathway (AID 651751; call rule not given here; also: 0% is about no effect). The note with it: rPXR reporter cells, luciferase (One-Glo), 24 h.
Assay [16] in a line: qHTS assay for small molecule activators of the human pregnane X receptor (PXR) signaling pathway (AID 720659; call rule not given here; also: 0% is about no effect).
Assay [17] can be described thus: Cell Viability - Renal Proximal Tubule (AID 545).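 Also: cells exposed to compound for 40 hours; 0% = DMSO only and -100% = 100 µM tamoxifen; nearly all actives have a fitted effect of over 40% in size.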 In a few lines: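 Viability taken as intracellular ATP (CellTiter-Glo luminescence) after 40 hr, 37 °C compound treatment of primary proximal tubule cells from rat kidney, 1000 cells/well; Hill-equation fits of qHTS concentration-response data gave AC50.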
The nature of assay [18]: Cell Viability - LYMP2-024 (AID 988).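 Also: plate controls were DMSO only for no effect and 92 µM tetraoctylammonium bromide for full effect; nearly all actives have a fitted effect of over 60% in size.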 In a few lines: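 ATP-based luminescence (CellTiter-Glo, 30 min RT) after 24 h compound exposure at 37 C of 2500 lymphoblastoid cells/well; decrease in ATP taken as cytotoxicity. qHTS concentration-response fitted to standard Hill equation for AC50.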
Assay [19] is described as follows: qHTS assay for small molecule disruptors of the mitochondrial membrane potential - 1 hr assay (AID 651754; calls by dose curve; also: nearly all actives have a fitted effect of over 35% in size; also: potency is read from the fitted curve at half-maximal effect). In a few lines:
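Read-out: dye fluorescence at 490 nm ex/535 nm em (monomers) and 540 nm ex/590 nm em (aggregates) in HepG2 cells. Compound exposure 1 hr at 37C, followed by 30 min dye loading.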

The nature of assay [20]: qHTS assay for cell viability of HEK293 cells (AID 743288). Also: % is scaled to controls: 0 for no effect and ±100 for the full control effect; nearly all actives have a fitted effect of over 50% in size. The note with it: ATP luminescence (CellTiter-Glo), 18 h, stronger effect = lower value. Summed up: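 Readout is luciferase-coupled ATP content (CellTiter-Glo luminescence, 30 min room temperature) as a measure of metabolically competent cells. Parental HEK293 cells were plated 5 h or more before compound addition, then treated 18 h at 37 C.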

Sequence of Vitamin D3 receptor (Homo sapiens) (P11473 whole entry, looked up): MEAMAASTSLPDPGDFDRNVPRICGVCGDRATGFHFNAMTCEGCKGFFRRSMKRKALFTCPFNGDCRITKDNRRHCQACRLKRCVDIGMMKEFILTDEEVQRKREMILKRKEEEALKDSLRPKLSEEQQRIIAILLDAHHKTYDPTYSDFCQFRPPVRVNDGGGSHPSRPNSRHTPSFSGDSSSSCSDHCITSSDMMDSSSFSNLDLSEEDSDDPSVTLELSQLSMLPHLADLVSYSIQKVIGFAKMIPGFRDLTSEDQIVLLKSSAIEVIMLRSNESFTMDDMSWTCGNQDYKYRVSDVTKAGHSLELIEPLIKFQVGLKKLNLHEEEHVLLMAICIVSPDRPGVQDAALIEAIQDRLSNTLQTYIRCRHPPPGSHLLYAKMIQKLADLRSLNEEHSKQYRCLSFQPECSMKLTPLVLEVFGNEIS
Sequence of Nuclear receptor subfamily 1 group I member 2 (Rattus norvegicus) (Q9R1A7 whole entry, looked up): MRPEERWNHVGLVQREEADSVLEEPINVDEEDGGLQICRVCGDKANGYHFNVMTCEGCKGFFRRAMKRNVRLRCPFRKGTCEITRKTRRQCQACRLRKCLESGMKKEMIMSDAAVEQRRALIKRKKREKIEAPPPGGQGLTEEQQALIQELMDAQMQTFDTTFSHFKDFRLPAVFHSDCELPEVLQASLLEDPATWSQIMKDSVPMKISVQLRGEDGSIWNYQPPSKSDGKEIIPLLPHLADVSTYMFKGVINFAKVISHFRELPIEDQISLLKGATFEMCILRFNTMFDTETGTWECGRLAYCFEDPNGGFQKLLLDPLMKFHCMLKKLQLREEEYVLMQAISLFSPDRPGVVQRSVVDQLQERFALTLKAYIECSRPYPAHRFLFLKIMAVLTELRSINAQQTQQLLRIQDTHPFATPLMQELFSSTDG
Sequence of Voltage-gated inwardly rectifying potassium channel KCNH2 (Homo sapiens) (Q12809 whole entry, looked up): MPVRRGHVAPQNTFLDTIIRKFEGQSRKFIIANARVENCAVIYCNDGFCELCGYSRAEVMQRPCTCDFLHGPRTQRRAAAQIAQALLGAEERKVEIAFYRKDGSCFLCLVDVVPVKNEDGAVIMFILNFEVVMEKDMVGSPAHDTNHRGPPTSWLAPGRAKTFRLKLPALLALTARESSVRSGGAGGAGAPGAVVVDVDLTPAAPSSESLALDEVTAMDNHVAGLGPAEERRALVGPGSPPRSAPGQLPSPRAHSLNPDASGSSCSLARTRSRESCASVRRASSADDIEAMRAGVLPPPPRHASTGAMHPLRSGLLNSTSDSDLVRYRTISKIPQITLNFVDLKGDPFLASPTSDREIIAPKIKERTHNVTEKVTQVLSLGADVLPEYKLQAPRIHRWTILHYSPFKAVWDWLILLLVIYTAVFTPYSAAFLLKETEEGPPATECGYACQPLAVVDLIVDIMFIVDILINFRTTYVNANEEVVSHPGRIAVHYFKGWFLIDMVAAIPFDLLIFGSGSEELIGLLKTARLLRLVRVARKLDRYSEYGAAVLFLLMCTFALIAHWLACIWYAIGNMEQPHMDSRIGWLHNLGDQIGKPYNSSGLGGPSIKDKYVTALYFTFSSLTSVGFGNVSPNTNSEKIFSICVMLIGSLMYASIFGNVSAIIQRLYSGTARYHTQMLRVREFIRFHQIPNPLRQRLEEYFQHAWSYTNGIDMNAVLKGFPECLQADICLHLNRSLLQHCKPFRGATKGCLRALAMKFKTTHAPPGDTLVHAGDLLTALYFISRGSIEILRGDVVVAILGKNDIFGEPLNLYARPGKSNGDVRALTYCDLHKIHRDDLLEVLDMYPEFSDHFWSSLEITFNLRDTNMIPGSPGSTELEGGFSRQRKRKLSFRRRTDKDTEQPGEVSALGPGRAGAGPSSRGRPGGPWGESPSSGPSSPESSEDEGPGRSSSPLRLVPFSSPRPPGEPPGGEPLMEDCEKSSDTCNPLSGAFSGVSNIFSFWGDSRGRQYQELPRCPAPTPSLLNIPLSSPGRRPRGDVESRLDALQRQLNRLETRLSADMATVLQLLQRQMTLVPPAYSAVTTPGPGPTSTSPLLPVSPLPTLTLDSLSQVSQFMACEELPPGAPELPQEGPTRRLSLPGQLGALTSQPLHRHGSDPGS
Sequence of Cytochrome P450 3A4 (Homo sapiens) (P08684 whole entry, looked up): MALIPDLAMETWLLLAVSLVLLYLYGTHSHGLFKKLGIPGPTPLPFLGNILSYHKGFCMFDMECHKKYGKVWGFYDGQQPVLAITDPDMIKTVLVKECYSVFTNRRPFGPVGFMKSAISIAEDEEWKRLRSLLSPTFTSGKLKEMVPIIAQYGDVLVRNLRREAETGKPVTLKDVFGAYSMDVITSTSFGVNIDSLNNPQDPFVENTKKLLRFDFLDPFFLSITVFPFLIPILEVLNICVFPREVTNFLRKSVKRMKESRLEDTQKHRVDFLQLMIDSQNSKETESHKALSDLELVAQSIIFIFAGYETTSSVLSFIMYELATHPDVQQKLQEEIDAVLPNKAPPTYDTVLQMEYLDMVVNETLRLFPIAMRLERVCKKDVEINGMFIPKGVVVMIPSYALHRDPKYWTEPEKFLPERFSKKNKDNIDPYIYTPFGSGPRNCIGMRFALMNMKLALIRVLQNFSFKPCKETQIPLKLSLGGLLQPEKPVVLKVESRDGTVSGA

For the molecule `Nc1ccccc1-c1ccccc1`, the Potency entry in [1], in [2], in assay [3], in assay [4], in assay [7] and in [9] was “inactive” each time. The Potency result in assay [10], in assay [11] and in [14] was “inactive” each time. For the same molecule, the molecule was called inactive in assay [5], in assay [6], in [8], in assay [12] and in assay [16]. Besides, the max response in assay [13] is -0.398%; in assay [15], 0.403% (inactive).

As for `O=[N+]([O-])c1ccccc1-c1ccccc1`, the Potency entry in assay [2], in assay [3], in assay [4], in [7], in [9] and in assay [10] was “inactive” each time. Moreover, the Potency result in assay [11], in assay [18] and in assay [19] was “inactive” in each case. Further, the molecule was called inactive in [17], in assay [8] and in [16]. The max response in [13] is -2.63%; in assay [20] it was 0.829% (inactive); in [15], 0.722% (inactive).

On to `COC(=O)c1ccccc1N`, for which the Potency entry in [1], in assay [2], in assay [4], in assay [7], in assay [9] and in [10] was “inactive” each time. In addition, the Potency result in assay [11], in assay [18] and in assay [14] was “inactive” in each case. For the same molecule, the result in assay [17], in assay [5], in assay [6], in assay [8], in [12] and in assay [16] was inactive. In addition, the figures for the max response in [13], in assay [20] and in assay [15] were 0.965%, -4.36% (inactive) and -0.835% (inactive), respectively.

Take `Cc1cc(-c2cc(C)c(N)c(C)c2)cc(C)c1N`: the Potency result in assay [2], in assay [3], in [4], in assay [9], in assay [10] and in assay [11] was “inactive” each time. Further, the Potency entry in [18], in assay [14] and in assay [19] was “inactive” throughout. The molecule was called inactive in assay [17], in assay [5], in assay [6], in [8], in assay [12] and in [16]. Moreover, the Potency in assay [7] is 25.1 µM (active). The max response in assay [13] was -0.244%; in [20], 7.5% (inactive); in assay [15], 14.1% (inactive).

For the molecule `Oc1cc(Cl)cc(Cl)c1`, the Potency result in [1], in assay [3], in assay [4], in assay [7], in [9] and in assay [10] was “inactive” throughout. Besides, the Potency result in assay [11], in assay [18] and in [14] was “inactive” each time. Further, the result in assay [5], in assay [6], in assay [8], in assay [12] and in assay [16] was inactive. In addition, the max response in assay [13] was -2.61%; in assay [20] it was 3.49% (inactive); in [15] it was 0.776% (inactive). Also, the Potency in assay [19] is 42.2 µM (active).

With `OCCCCO`, the Potency entry in [1], in assay [2], in assay [3], in assay [7], in [9] and in [10] was “inactive” in each case. The Potency entry in assay [11], in assay [18], in assay [14] and in assay [19] was “inactive” each time. Besides, the call in [17], in assay [5], in [6], in assay [8] and in assay [12] was inactive. Besides, in [13], the max response is -5.28%.

With `Nc1ccc(-c2ccc(N)cc2)cc1`, the Potency result in assay [1], in assay [2], in assay [3], in [4], in [9] and in [10] was “inactive” in each case. For the same molecule, the Potency entry in assay [11], in assay [18] and in assay [14] was “inactive” throughout. In addition, the result in assay [6], in assay [8], in [12] and in assay [16] was inactive. The max response is -2.33% in assay [13] and 2.98% (inactive) in [20].
